Rows were chosen to be rich in hits. Some 14% of all compounds tested hit in one or more screens of this group.
MARV entry inh: Marburg virus entry inhibition; Marburg virus pseudotyped entry inhibition, cell reporter; Potency, µM (doses to about 37.8 µM), inactives show top-dose activity change, negative = inhibition, most hits filed as inhibitors; 300,000 compounds, 1.8% hits; calls by dose curve; tested in HEK293 cells; also: potency is read from the fitted curve at half-maximal effect
Lassa entry inh: inhibitors of Lassa virus binding or cell entry; Lassa virus pseudotype entry inhibition, cell reporter; Potency, µM (top dose mostly 37.9 µM), for inactives: top-dose activity change, negative = inhibition, usual class: inhibitors; 300,000 compounds, 1.2% hits; AID 540256; calls by dose curve; tested in HEK293 cells; also: potency is read from the fitted curve at half-maximal effect; nearly all actives have a fitted effect of over 50% in size
HCV inh: inhibitors of hepatitis C virus infection | Huh7.5.1 HCVcc-Cre infection, luciferase reporter, 44 h | 340,000 compounds, 3.4% hits | Potency, µM (top dose mostly 41.8 µM), for the others: at the highest dose activity change, negative = inhibition, actives largely listed as inhibitors; also: potency is read from the fitted curve at half-maximal effect
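Compounds are dispensed onto cells plated 4 h earlier at 1,000 per well, with HCVcc-Cre virus (about 0.5 moi) added next. Following 44 h of culture, luminescent signal is measured for 15 sec after 15 min with substrate at room temperature.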
HCMV inh: blocks human cytomegalovirus replication. HFF cells, HCMV-luciferase reporter, 72 h; hits give low values. activity change, negative = inhibition, % at 57.5 µM. 410,000 compounds, 4.5% hits; in the data active = activity change below about -60%; inconclusive = no clear call, values can overlap the other calls; inactive = above about -39%
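Two-dose cell screen: HFF monolayers treated with compounds and infected with luciferase-expressing HCMV at 1 PFU/cell, 72 h at 37C, then lysed for luciferase measurement.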
Pf growth 48h: P. falciparum growth inhibition at 48 hours (one generation) | AID 504832 | Potency, µM (doses to about 28.7 µM), for inactives: at the top dose activity change, negative = inhibition, hits mostly inhibitors | P. falciparum luciferase growth in erythrocytes, 48 h | 310,000 compounds, 5.9% hits; also: potency is read from the fitted curve at half-maximal effect
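Luminescence readout; reporter = integrated firefly luciferase in P. falciparum. RBC culture at 2% hematocrit, 0.1% parasitemia final, 37 C/5% CO2; decreased signal taken as growth inhibition.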
Pf growth 96h: P. falciparum growth inhibition at 96 hour, primary screen for plastid delayed-death inhibitors; P. falciparum luciferase reporter growth, 96 h; Potency, µM (doses to about 28.7 µM), for inactives: top-dose activity change, negative = inhibition, usual class: inhibitors; 320,000 compounds, 6.9% hits; also: potency is read from the fitted curve at half-maximal effect
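Two parasite generations (96 h, 37 C, 5% CO2) of compound exposure in infected erythrocytes (0.05% parasitemia, 2% hematocrit). Luciferase-reporter P. falciparum; decreased luminescence indicates inhibited growth, aimed at apicoplast-acting delayed death.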
The depositor's hits bear a star; ? = inconclusive; . = not tested or not shown; [ ] = remark or other dose. Unless noted, calls follow the shape of the dose curve; as a rule, active = well fitted inhibition curve with a large enough effect; inconclusive = small, poorly fitted or top-dose-only effect, or another doubt; inactive = no such curve, though single readings can be large or run the other way. % is scaled to controls: 0 for no effect and ±100 for the full control effect.

SMILES | MARV entry inh | Lassa entry inh | HCV inh | HCMV inh | Pf growth 48h | Pf growth 96h
COc1ccc(S(=O)(=O)N2CCN(c3ccccc3)CC2)cc1 | -9%[46.1 µM] | ? | 5% | -30 | 17% | 32%
CN(C)Cc1cc(OCc2ccccc2)cc(CN(C)C)c1O | . | . | . | 7 | . | .
CCOC(=O)N1CCN(Cc2nc3cc(NC(=O)c4cccc(C)c4)ccc3n2C(C)C)CC1 | ? | -4%[46.1 µM] | . | -94* | . | .
CCOC(=O)C1(CC2CCCCO2)CCN(Cc2cc3ccccc3[nH]2)CC1 (stereo not drawn) | ? | 10µM* | ? | -27 | 31% | ?
COc1ccc(N(C(=O)C(C)C)S(=O)(=O)c2cccc3cccnc23)cc1 | 5% | 4% | -14% | -67* | -5% | -29%
CC1(C)C[C@H]2C3=CCC4[C@@]5(C)CC[C@H](O)[C@@](C)(CO)C5CC[C@@]4(C)[C@]3(C)C[C@@H](O)[C@@]2(CO)[C@@H](O)[C@@H]1O (stereo partly drawn) | . | . | 4% | -73* | . | .
CC(=O)N1CCOc2ccc(S(=O)(=O)N3CCC(C(=O)Nc4ccc(C)c(C)c4)CC3)cc21 | 19%[46.1 µM] | 5%[46.1 µM] | -15% | ? | -8% | ?
COC(=O)C1=C(C)N(C)C(=NCc2ccc(OC)cc2)NC1c1ccc(F)cc1 (stereo not drawn) | . | . | . | -4 | . | .
Cc1cc(C)n2c(=O)c3ccc(Cl)cc3nc2c1C#N | 24%[46.1 µM] | 12% | -5% | 31 | 39% | 10%
CN1CC[C@]23c4ccccc4N[C@H]1[C@]21CCN(C)[C@H]3Nc2ccccc21 | . | . | -3% | -35 | -15% | 27%
Cc1ccc(CNc2nc3ccccc3s2)s1 | ? | 6.3µM* | -17% | 54 | 184% | ?
CCCNC(=O)c1c[nH]c2ccc(S(=O)(=O)N(C)c3ccc(OCC)cc3)cc2c1=O | ? | ? | 22µM* | ? | 12µM* | 2%
O=C(CCN1CCN(Cc2ccccc2)CC1)NNC(=O)c1ccc(Cl)c(Cl)c1 | . | . | . | 33 | . | .
CC(C)=CCC/C(C)=C/CC/C(C)=C/CC/C(C)=C/CC1=C(C)C(=O)c2ccccc2C1=O | . | . | -24% | 65 | 12µM* | 5.2µM*
COCCN1Cc2cccc(C(=O)Nc3ccc(C(=O)OC)cc3)c2C1=O | 1%[46.1 µM] | 8%[46.1 µM] | . | -8 | . | .
NNC(=O)Cn1c2c(c3c1CCCC3)CCCC2 | 1%[46.1 µM] | . | . | . | . | .
CC1=Nc2cc(C(=O)NCc3ccccc3Cl)ccc2Sc2c(C)ccc(C)c21 | ? | ? | . | -90* | . | .
COc1ccc(N(C(=O)c2ccco2)C(C(=O)NC2CCCC2)c2ccccc2)cc1 (stereo not drawn) | ? | ? | -15% | -23 | -12% | -14%
CCOC(=O)c1ccccc1NC(=O)CN(c1ccccc1)S(=O)(=O)c1ccc(OCC)cc1 | 2%[46.1 µM] | -14%[46.1 µM] | . | ? | . | .
Cc1ccc(-n2cc(CNC(C)Cn3cncn3)c(-c3ccc(F)cc3)n2)cc1 (stereo not drawn) | ? | -15% | -7% | -38 | 7.4µM* | 11%
CC1=CC(C)(C)N2C(=O)C3(NCCc4c3[nH]c3ccccc43)c3cc(C)cc1c32 (stereo not drawn) | . | . | 7.9µM* | ? | ? | ?
CC(=O)Nc1ccc(N(C(=O)c2ccco2)C(C(=O)NC2CCCC2)c2ccc(N(C)C)cc2)cc1 (stereo not drawn) | -9%[46.1 µM] | -9% | -2% | 1 | ? | 9%
COCCCn1c(SCc2ccccc2F)nc2c(sc3ccccc32)c1=O | . | ? | . | -37 | . | .
O=S(=O)(Nc1cccc(-c2ccc(N3CCCC3)nn2)c1)c1ccc(F)c(C(F)(F)F)c1 | . | 16%[46.1 µM] | . | -1 | . | .
CCOc1ccc(NC(=O)c2nc(S(=O)(=O)Cc3ccccc3F)ncc2Cl)cc1 | ? | ? | . | -100* | . | .
C[C@H](c1ccccc1)N1C[C@@H](COCc2ccccc2)Oc2cc(N3CC[C@H](O)C3)ccc2S1(=O)=O | . | . | . | -76* | . | .
CCCCOC(=O)NC1CCc2cc(OC)c(OC)c(OC)c2-c2ccc(SC)c(=O)cc21 (stereo not drawn) | ? | ? | -30% | -80* | . | .
O=C(c1ccco1)N1CCN(CC(=O)N2c3ccccc3CCc3ccccc32)CC1 | 16% | -12% | 7% | -12 | ? | 10µM*

From PubChem
